Assay outcomes deposited in PubChem by National Center for Advancing Translational Sciences (NCATS).
Hits are enriched below; roughly 3.5% of the tested compounds scored in any of these assays.
KDM4E inh = blocks human JMJD2E demethylase activity; B2RXH2; JMJD2E catalytic domain, FDH-coupled NADH fluorescence (FDH is formaldehyde dehydrogenase); Potency, µM (top dose mostly 57.1 µM), for inactives: top-dose activity change, negative = inhibition, actives largely listed as inhibitors; 230,000 compounds, 1.6% hits; active = well fitted inhibition curve with a large enough effect, not every such curve was filed as active; inconclusive = small, poorly fitted or top-dose-only effect, or another doubt; inactive = no such curve, though single readings can be large or run the other way;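 also: 0% = wells with enzyme and -100% = buffer wells without enzyme; nearly all actives have a fitted effect of over 50% in size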
Target sequence (B2RXH2 1-337 limits assumed): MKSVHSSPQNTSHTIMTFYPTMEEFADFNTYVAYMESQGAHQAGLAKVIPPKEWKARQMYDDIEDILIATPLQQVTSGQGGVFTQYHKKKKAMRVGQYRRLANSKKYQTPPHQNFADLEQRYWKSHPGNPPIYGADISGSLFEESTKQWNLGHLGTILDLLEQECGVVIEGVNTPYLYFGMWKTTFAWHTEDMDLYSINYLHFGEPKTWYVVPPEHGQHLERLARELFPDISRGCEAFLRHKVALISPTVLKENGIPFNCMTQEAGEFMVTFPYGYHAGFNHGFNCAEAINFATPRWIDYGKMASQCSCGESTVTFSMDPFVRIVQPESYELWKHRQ
Tau FP inhib = inhibitors of human tau fibril formation. P10636. K18 P301L tau heparin fibrillization, Alexa594 FP, 6 h. Potency, µM (top dose mostly 57.7 µM), without a hit: top-dose activity, negative = inhibition, usual class: inhibitors. 280,000 compounds, 0.39% hits; also: nearly all actives have a fitted effect of over 55% in size
Target sequence (P10636 561-689 P618L limits assumed): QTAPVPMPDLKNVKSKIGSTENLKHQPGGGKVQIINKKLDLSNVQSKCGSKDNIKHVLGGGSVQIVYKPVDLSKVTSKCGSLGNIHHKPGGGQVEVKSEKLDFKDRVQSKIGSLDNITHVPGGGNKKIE
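Steps: dispense K18 P301L tau (15 uM plus 0.24 uM Alexa 594 tracer, final) in pH 7 sodium acetate; add compound; add heparin (20 uM final); incubate 6 hr, 37 C; add ThT (30 uM final); after 1 hr ambient, read FP.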
TexasRed fluor = alters Texas Red total fluorescence, flagging assay interference; 280,000 compounds, 0.29% hits; Potency, µM (series often up to 106 µM), for inactives: at the highest dose fluorescence change, negative = quenching; AID 1479; TRb/SRC2 Texas Red total fluorescence interference; active = well fitted curve in either direction with a large enough effect; inconclusive = small, poorly fitted or top-dose-only effect
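Human TRb ligand-binding domain at 0.6 uM with 20 nM Texas Red SRC2 peptide in Tris buffer containing 1 uM T3 and 5% DMSO, incubated with compound 5 h at ambient temperature. Total fluorescence (555/632 nm) calculated as parallel + 2 × perpendicular.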
TRb-SRC2 inh = disrupts binding of human TR beta to SRC2 | P10828 | TRbeta-SRC2 peptide binding, fluorescence polarization; receptor liganded with 1 µM T3 | Potency, µM (highest dose often 106 µM), for inactives: at the top dose activity change, negative = inhibition, usual class: inhibitors | 280,000 compounds, 0.065% hits | AID 1469;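 also: plate controls were bound peptide for no effect and peptide without receptor for full effect; nearly all actives have a fitted effect of over 50% in size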
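Binding of a 20-amino-acid Texas Red SRC2 peptide (20 nM) to TRb ligand-binding domain (0.6 uM) with agonist T3 at 1 uM was followed by fluorescence polarization after a 5 hr room-temperature incubation.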
Tau fluor counter = counter-screen for tau fibril formation inhibitors; tau K18 P301L Alexa594 fluorescence, heparin fibrillization; Potency, µM (top dose mostly 57.7 µM), for inactives: top-dose activity change, negative = decrease; 280,000 compounds, 0.93% hits; AID 1463; also: nearly all actives have a fitted effect of over 55% in size
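Human K18 P301L tau (15 uM unlabeled plus 0.24 uM Alexa 594-labeled, final) in 100 mM sodium acetate pH 7 was mixed with compound and 20 uM heparin and incubated 6 hr at 37 C.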
Tau ThT inhib = inhibitors of human tau fibril formation, thioflavin T binding; P10636; recombinant tau K18 P301L (four-repeat tau fragment), heparin-induced fibrillization, ThT fluorescence; Potency, µM (titrated, usually from 57.4 µM), for the others: top-dose activity, negative = inhibition, actives largely listed as inhibitors; 270,000 compounds, 2.1% hits; also: nearly all actives have a fitted effect of over 55% in size
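Recombinant human tau K18 fragment […] carrying P301L, 15 uM unlabeled plus 0.24 uM Alexa 594-labeled, was fibrillized with 20 uM heparin in 100 mM sodium acetate pH 7 for 6 hr at 37 C; 30 uM ThT fluorescence read after 1 hr.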
* marks the source's active call; other numbers are inactive results; ? = inconclusive; · = not tested or not shown; ! = not active in a repeat; [ ] = dose if it differs, or a comment. Unless noted, calls follow the shape of the dose curve; as a rule, active = well fitted curve in the direction sought with a large enough effect; inconclusive = small, poorly fitted or top-dose-only effect, or another doubt; inactive = no such curve, though single readings can be large; an effect the other way counts as inactive or inconclusive. Unless noted, % is scaled to controls: 0 for no effect and ±100 for the full control effect; potency is read from the fitted curve at half-maximal effect.

SMILES	KDM4E inh	Tau FP inhib	TexasRed fluor	TRb-SRC2 inh	Tau fluor counter	Tau ThT inhib
O=C(O)/C=C/C(=O)Nc1ccc(OC(F)(F)F)cc1Br	-18%	4%	-8%	32µM*	-7%	-12%
COc1ccc2c(c1OC)C(=O)OC2CC(=O)c1ccc(O)cc1 (stereo unspecified)	-1%	1%	-3%	4%	-13%	-6%
OC(COCC(F)(F)C(F)(F)C(F)(F)C(F)F)Cn1c2ccc(Cl)cc2c2cc(Cl)ccc21 (stereo unspecified)	-14%	10µM*	-4%	3%	?	5%
CCc1cc(-c2[nH]ncc2-c2nc3ccccc3n2C)c(O)cc1O	?	3%	-2%	10%	?	?
CCOC(=O)c1ccc(NC(=O)CC2SC(=NC)N(C)C2=O)cc1 (stereo unspecified)	-1%	-1%	-3%	8%	-12%	-13%
O=C(NCCC1=CCCCC1)C1CCN(S(=O)(=O)N2CCOCC2)CC1	6%	8%	-4%	-2%	-7%	-8%
CC(C)c1ccc(NC(=O)COc2ccc(F)cc2C(=O)c2cnn(-c3ccccc3)c2)cc1	8%	-9%	-3%	-3%	-7%	2%
CC1(OC(=O)C2CCCC2)C(=O)C=C2C=C(c3ccsc3)N(CCc3c[nH]c4ccccc34)C=C2C1=O (stereo unspecified)	?	?	-3%[11.2 µM]	11%[11.2 µM]	0%[11.6 µM]	4.5µM*!
COc1cc(/C=C2/SC(=NCc3ccccc3)N(Cc3ccccc3)C2=O)ccc1O	-11%	-3%	1%	-1%	10µM*[quencher]	?
C=CCN(Cc1cn(C)nc1-c1cccc(Cl)c1)C1CCS(=O)(=O)C1 (stereo unspecified)	0%	3%	0%	5%	-13%	-15%
CCOc1ccc(Br)cc1S(=O)(=O)Nc1ccc(C(=O)OCC(=O)Nc2ccc(C#N)cc2)cc1	1%	25µM*	0%	3%	?	-5%
COc1ccc(C(=O)O)nc1C	14µM*	3%	-5%	-8%	-6%	-3%
COc1ccc(NC(=O)Cn2c(=O)c3cccn3c3ccccc32)cc1	·	18µM*	8%	8%	?	-9%
O=C(NC(=S)NNC(=O)c1ccccc1O)c1cccnc1	20µM*	-2%	-1%	7%	1%	-12%
C=CCC(Nc1ccccc1)C12C=CC(O1)C(C(=O)OC)=C2C(=O)OC (stereo unspecified)	-1%	-1%	1%	-11%	-30%	7.9µM*
N[C@@H](C(=O)N[C@@H]1C(=O)N2C(C(=O)O)=C(Cl)CS[C@H]12)c1ccccc1	?	?	-1%	2%	-18%	28µM*
O=C(O)CCCCCn1c(O)c(C=C2N=c3ccccc3=N2)sc1=S	-2%	18%	-19%	1%	?	13µM*
CCOc1ccc(NC(=O)CC2CC(C)(C)OC2=O)cc1 (stereo unspecified)	5%	5%	-1%	6%	3%	5%
OCCCc1ccccc1	·	·	-22%	-5%	·	·
COc1cc(/C=N/NC(=O)Cn2nnc3ccccc32)ccc1O	-21%	4%	0%	6%	-2%	-7%
CCCC(=O)N1CCN(c2ccc(NC(=O)c3ccc([N+](=O)[O-])o3)cc2)CC1	-7%	-1%	-4%	-1%	-17%	4µM*
COc1c(/C=N/NS(=O)(=O)c2ccc(C)cc2)c(CCN(C)C(C)=O)cc2c1OCO2	2%	-7%	-1%	-2%	-17%	-14%
O=C(/C=C\c1ccc(O)c(O)c1)O[C@@H]1C[C@](O)(C(=O)O)C[C@@H](O)[C@@H]1O	4.5µM*	·	-2%[53 µM]	-3%[53 µM]	·	·
